The values that follow come from publication PMC7862700, “An all-to-all approach to the identification of sequence-specific readers for epigenetic DNA modifications on cytosine”.

Test in all cases: DAPPL (digital affinity profiling via proximity ligation, sequencing); 10 mM Tris-HCl pH 7.5, 50 mM NaCl, 1 mM DTT, 4% glycerol, room temperature, 30 min; GST-TFs on glutathione beads, 16-mer random dsDNA library, 0.1% formaldehyde crosslink after washing; high values mean tight binding
What all share (settings): protein: recombinant; tags: N-terminal GST; dsDNA, one strand shown

One test addresses T1, ELK1 (Homo sapiens, UniProt P19419 1-428).
T1 sequence: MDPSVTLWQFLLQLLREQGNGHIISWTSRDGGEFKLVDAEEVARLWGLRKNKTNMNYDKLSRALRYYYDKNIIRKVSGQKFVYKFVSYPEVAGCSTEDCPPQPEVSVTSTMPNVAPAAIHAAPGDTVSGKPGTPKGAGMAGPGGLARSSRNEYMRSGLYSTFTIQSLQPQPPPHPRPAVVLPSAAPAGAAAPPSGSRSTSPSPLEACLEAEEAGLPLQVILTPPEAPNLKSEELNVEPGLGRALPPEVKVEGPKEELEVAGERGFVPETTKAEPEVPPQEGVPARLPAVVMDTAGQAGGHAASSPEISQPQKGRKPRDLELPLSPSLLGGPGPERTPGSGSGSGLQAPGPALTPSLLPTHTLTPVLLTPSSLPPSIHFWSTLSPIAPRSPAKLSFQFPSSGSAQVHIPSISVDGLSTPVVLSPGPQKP
The procedure, abridged: (§1)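 Each value of binding signal is a hexamer's read frequency for a factor divided by the same hexamer's frequency in the tag-only sample. Barcoded, bead-captured GST fusions of human transcription factors made in yeast were pooled with that sample and incubated with 200 nmole of a random double-stranded 16-mer DNA library in Tris/NaCl/DTT/glycerol buffer at room temperature for 30 min. Washing, 0.1% formaldehyde crosslinking, proximity ligation, PCR and Illumina NextSeq500 sequencing followed.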

The target in a further test is T2, GABPA (Homo sapiens, UniProt Q06546 1-454).
T2 sequence: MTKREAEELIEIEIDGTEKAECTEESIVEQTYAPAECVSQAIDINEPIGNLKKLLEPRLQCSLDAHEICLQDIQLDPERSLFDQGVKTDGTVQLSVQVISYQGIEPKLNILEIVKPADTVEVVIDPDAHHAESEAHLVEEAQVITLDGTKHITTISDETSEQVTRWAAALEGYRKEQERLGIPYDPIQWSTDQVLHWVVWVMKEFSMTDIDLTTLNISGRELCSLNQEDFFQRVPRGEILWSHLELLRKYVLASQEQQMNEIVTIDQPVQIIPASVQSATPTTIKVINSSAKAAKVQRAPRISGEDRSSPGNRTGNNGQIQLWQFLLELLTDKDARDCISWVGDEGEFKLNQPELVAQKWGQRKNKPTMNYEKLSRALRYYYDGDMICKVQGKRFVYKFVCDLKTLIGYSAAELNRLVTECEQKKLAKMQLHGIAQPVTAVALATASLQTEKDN
The procedure, abridged: as §1

In the next test the target is T3, ERG (Homo sapiens, UniProt P11308 1-479).
T3 sequence: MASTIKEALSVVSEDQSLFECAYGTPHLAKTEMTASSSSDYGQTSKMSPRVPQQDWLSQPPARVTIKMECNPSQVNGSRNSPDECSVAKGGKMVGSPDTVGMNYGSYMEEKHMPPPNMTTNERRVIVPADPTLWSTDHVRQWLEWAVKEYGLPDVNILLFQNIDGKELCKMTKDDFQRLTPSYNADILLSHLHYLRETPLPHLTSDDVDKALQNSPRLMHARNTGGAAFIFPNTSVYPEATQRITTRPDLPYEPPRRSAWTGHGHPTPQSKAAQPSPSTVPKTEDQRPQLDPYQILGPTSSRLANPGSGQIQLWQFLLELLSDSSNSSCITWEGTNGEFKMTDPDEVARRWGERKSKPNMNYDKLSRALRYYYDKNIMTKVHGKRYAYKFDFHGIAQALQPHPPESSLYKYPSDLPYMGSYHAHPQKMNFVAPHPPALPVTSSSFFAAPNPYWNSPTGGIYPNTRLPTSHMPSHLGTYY
The procedure, abridged: as §1

The next test deals with T4, EHF (Homo sapiens, UniProt Q9NZC4 1-300).
T4 sequence: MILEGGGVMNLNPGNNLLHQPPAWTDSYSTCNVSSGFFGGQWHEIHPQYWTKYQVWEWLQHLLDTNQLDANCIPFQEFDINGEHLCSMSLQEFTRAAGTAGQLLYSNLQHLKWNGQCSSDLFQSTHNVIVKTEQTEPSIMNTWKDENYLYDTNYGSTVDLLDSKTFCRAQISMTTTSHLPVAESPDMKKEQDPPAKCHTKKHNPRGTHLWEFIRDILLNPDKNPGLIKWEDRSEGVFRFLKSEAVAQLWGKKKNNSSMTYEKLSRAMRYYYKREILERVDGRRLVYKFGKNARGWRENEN
The procedure, abridged: as §1

The next test deals with SPI1 (Homo sapiens, UniProt P17947 1-270). The procedure, abridged:
as §1

A further test has as its target SPIB (Homo sapiens, UniProt Q01892 1-262). The procedure, abridged: as §1
In a further test the target is ETV5 (Homo sapiens, UniProt P41161 1-510). The procedure, abridged:
as §1

The next test has as its target T5, ELF3 (Homo sapiens, UniProt P78545 1-371).
T5 sequence: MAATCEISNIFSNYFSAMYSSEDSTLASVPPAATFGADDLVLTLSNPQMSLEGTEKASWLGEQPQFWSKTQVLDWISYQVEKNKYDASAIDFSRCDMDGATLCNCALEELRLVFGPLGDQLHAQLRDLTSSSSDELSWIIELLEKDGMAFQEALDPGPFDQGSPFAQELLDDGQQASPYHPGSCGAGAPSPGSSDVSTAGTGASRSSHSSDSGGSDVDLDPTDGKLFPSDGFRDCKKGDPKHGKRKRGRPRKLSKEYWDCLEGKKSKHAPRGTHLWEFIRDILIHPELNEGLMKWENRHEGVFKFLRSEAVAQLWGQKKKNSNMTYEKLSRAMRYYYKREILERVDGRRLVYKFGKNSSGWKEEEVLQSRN
The procedure, abridged: as §1

The target of another test is T6, ERF (Homo sapiens, UniProt P50548 1-548).
T6 sequence: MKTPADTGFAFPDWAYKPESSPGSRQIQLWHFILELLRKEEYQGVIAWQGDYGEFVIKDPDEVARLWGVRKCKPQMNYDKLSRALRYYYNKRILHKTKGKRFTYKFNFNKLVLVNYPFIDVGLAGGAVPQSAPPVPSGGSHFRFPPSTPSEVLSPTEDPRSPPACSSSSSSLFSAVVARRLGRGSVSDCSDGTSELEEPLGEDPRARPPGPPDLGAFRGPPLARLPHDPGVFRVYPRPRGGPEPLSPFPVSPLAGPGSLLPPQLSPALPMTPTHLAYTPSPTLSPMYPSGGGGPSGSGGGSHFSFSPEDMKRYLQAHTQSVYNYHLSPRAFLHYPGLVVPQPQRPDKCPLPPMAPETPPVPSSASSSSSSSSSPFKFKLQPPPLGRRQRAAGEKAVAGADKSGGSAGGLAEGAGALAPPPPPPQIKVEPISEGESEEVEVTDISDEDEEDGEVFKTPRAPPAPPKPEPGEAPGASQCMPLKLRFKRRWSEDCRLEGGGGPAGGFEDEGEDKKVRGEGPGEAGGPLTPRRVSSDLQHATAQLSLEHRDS
The procedure, abridged:
as §1

The target in a further test is T7, ETV3L (Homo sapiens, UniProt Q6ZN32 1-361).
T7 sequence: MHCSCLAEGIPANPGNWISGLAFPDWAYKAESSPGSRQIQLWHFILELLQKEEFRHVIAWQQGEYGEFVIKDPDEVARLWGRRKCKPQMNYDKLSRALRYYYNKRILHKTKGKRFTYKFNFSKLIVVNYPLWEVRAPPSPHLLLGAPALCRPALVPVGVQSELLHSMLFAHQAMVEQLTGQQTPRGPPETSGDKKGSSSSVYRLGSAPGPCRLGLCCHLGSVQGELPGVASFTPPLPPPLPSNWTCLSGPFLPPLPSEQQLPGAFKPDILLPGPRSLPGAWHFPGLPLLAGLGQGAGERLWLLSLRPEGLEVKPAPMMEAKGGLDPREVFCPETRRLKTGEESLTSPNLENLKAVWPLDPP
The procedure, abridged: as §1

The target in the next test is T8, SPDEF (Homo sapiens, UniProt O95238 1-335).
T8 sequence: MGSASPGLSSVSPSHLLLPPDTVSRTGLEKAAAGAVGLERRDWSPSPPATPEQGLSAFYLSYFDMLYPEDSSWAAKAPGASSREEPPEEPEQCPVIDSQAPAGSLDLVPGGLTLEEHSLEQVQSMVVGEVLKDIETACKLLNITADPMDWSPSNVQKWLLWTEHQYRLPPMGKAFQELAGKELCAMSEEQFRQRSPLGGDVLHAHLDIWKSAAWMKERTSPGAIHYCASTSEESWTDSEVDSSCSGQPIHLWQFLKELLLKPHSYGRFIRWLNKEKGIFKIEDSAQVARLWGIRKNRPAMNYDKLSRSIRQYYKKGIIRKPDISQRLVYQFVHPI
The procedure, abridged: as §1

The target in a further test is T9, ETV7 (Homo sapiens, UniProt Q9Y603 1-341).
T9 sequence: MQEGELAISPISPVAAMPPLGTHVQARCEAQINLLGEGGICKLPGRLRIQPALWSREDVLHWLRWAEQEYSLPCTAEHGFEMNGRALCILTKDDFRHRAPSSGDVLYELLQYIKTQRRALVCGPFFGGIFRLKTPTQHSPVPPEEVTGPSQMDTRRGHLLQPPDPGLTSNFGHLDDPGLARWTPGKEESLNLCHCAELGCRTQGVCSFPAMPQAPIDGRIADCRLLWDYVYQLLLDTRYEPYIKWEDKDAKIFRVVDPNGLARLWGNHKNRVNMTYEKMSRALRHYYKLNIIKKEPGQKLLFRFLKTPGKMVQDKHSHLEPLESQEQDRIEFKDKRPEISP
The procedure, abridged: as §1

The target of a further test is T10, ETV3 (Homo sapiens, UniProt P41162-2 1-143).
T10 sequence: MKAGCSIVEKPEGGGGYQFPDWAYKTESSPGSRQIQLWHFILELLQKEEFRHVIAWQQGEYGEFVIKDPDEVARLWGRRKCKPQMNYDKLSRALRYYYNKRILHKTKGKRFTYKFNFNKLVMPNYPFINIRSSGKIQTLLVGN
The procedure, abridged: as §1

Another test concerns the target ETV6 (Homo sapiens, UniProt P41212 1-452). The procedure, abridged: as §1

Sequence of ETV6 (P41212 whole entry): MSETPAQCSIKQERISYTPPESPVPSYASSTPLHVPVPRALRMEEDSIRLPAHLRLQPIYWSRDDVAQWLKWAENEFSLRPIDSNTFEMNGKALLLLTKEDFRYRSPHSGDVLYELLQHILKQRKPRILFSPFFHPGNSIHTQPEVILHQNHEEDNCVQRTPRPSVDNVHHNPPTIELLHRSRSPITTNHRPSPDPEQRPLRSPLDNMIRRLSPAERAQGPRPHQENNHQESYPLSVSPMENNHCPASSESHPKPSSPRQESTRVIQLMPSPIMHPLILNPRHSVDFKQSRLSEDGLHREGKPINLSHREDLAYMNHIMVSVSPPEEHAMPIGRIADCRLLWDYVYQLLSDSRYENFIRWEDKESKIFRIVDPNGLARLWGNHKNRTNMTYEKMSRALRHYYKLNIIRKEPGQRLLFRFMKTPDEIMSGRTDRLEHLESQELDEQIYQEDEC
Sequence of SPIB (Q01892 whole entry): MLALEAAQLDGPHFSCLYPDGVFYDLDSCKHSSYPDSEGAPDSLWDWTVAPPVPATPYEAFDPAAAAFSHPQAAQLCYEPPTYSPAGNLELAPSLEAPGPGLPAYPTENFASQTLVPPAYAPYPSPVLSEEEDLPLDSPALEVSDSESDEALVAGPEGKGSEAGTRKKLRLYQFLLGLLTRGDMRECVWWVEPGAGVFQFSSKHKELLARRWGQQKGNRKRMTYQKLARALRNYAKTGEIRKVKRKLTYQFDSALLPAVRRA
Sequence of ETV5 (P41161 whole entry): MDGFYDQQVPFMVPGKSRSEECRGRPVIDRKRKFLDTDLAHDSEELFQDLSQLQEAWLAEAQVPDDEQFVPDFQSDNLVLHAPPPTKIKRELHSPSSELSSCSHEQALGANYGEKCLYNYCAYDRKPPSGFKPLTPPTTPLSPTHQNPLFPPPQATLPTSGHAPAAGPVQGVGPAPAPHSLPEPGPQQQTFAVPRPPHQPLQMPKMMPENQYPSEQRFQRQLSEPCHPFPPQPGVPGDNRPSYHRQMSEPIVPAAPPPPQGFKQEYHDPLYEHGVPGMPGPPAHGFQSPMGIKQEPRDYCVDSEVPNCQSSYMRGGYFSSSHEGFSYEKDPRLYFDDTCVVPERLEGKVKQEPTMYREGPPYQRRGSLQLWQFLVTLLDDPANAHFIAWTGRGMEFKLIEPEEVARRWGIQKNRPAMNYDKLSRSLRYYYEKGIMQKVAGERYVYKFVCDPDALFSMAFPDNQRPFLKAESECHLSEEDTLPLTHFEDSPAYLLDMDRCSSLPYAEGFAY

In the case of GGGAAA, the binding signal is 1.05 fold enrichment (6-mer frequency, TF over GST control) with ELK1; 1.02 fold enrichment (6-mer frequency, TF over GST control) with GABPA; 1.03 fold enrichment (6-mer frequency, TF over GST control) with ERG; 1.07 fold enrichment (6-mer frequency, TF over GST control) with EHF; 1.05 fold enrichment (6-mer frequency, TF over GST control) with SPI1; 1.1 fold enrichment (6-mer frequency, TF over GST control) with SPIB. For the same sequence, the binding signal with ETV5 is 1.05 fold enrichment (6-mer frequency, TF over GST control); with ELF3, 1.03 fold enrichment (6-mer frequency, TF over GST control); in the test with ERF, 1.02 fold enrichment (6-mer frequency, TF over GST control); with ETV3L, 1.05 fold enrichment (6-mer frequency, TF over GST control); in the test with SPDEF it was 1.01 fold enrichment (6-mer frequency, TF over GST control); with ETV7 it was 1.12 fold enrichment (6-mer frequency, TF over GST control). Further, the binding signal is 1.03 fold enrichment (6-mer frequency, TF over GST control) in the test with ETV3 and 1.22 fold enrichment (6-mer frequency, TF over GST control) in the test with ETV6.
